# PubChem BioAssay (Tox21)
# Several values for one entry are separate records, joined by “and”; a condition that tells them apart may be missing. Equal entries are not always repeated. Inconclusive results are not listed. Where a call stands in place of a potency, no number is given. The source holds several records for some structures; these can differ, active in one and inactive in another. Activity calls are given as the source filed them. Unless noted, the call rests on the fitted dose curve; in most records, active means well fitted curve in the direction sought with a large enough effect in the repeat runs; inconclusive means weak or mixed curves; inactive means no such curve, though single readings can be large; an effect the other way counts as inactive or inconclusive.
# Legend:
# [1] = qHTS assay to identify small molecule agonists of the estrogen related receptor (ERR) signaling pathway (AID 1224820)
# Summary of the method: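 An ERR cell line provided by NTP was seeded at 2,000 cells per well and allowed to settle for 6 h before compounds in DMSO were added. After 18 h at 37 C, luciferase activity was measured by One-Glo luminescence.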
# [2] = qHTS assay to identify small molecule antagonists of the estrogen related receptor signaling pathway with the pleiotropic PPARgamma coactivator (PGC) cell viability counter screen (AID 1224822; further: potency means the concentration at half of the fitted maximal effect)
# Summary of the method: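 Viability counter-screen read by fluorescence intensity after 30 min with CellTiter-Fluor at 37 C; PGC/ERR reporter cells were exposed to compounds for 17.5 h at 37 C following a 6 h preincubation.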
# [3] = qHTS assay to identify small molecule agonists of the estrogen related receptor signaling pathway with the pleiotropic PPARgamma coactivator (PGC) (AID 1224823)
# Summary of the method: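 Compounds dissolved in DMSO are added by pin tool to PGC/ERR cells that have settled for 6 h, and incubation continues 18 h at 37 C. Reporter output is measured as One-Glo luminescence.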
# [4] = qHTS assay for small molecule agonists of the p53 signaling pathway (AID 651631; calls by dose curve; further: nearly all actives have a fitted effect of over 15% in size; further: potency means the concentration at half of the fitted maximal effect)
# Summary of the method: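 HCT-116 cells carrying a stable p53 response element–beta-lactamase reporter were plated, rested 5 h at 37 °C, then exposed to compound in DMSO for 16 h at 37 °C; reporter activity was read as FRET substrate fluorescence after 2 h at room temperature.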
# [5] = qHTS assay for identifying genotoxic compounds that show differential cytotoxicity against isogenic chicken DT40 cell lines with known DNA damage response pathways - wild type cell line (AID 743012); further: nearly all actives have a fitted effect of over 60% in size; further: potency means the concentration at half of the fitted maximal effect
# Summary of the method: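 Viability by ATP luminescence (CellTiter-Glo, 30 min RT) after 40 h compound treatment at 37 C/5% CO2, using 300 parental DNA repair-proficient DT40 cells per well.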
# [6] = qHTS assay for identifying genotoxic compounds that show differential cytotoxicity against isogenic chicken DT40 cell lines with known DNA damage response pathways - Rev3 mutant cell line (AID 743014); further: nearly all actives have a fitted effect of over 55% in size; further: potency means the concentration at half of the fitted maximal effect
# [7] = qHTS assay to identify small molecule agonists of the estrogen related receptor signaling pathway with the pleiotropic PPARgamma coactivator (PGC) from Tox21 10K library (AID 1224842); further: nearly all actives have a fitted effect of over 15% in size
# Summary of the method: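 PGC/ERR reporter cells (NTP line) were seeded 2,000 per well, rested 6 h at 37 C/5% CO2, then pin-dosed with compounds in DMSO for 18 h at 37 C; luciferase read by One-Glo luminescence after 30 min at room temperature.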
# [8] = qHTS assay to identify small molecule agonists of the estrogen related receptor (ERR) signaling pathway from Tox21 library (AID 1224849; calls by dose curve; further: nearly all actives have a fitted effect of over 15% in size); details: ERR reporter cell line, ONE-Glo luciferase, 18 h
# Summary of the method: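 Luminescent agonist read-out (One-Glo, 30-minute room-temperature incubation) following 18-hour compound treatment at 37 C of the ERR cell line, which had been plated 6 hours before dosing.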
# [9] = qHTS assay to identify small molecule antagonists of the estrogen receptor alpha (ER-alpha) signaling pathway using the BG1 cell line in the presence of 0.1 nM 17-beta-estradiol - cell viability counter screen (AID 1259241); further: nearly all actives have a fitted effect of over 40% in size
# Summary of the method: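 VM7Luc4E2 cells (endogenous ER-alpha, 4×ERE-luciferase), hormone-starved 5 days in charcoal-stripped FBS, were treated with compounds plus 0.1 nM 17beta-estradiol for 22 hr at 37C; viability read in same wells as CellTiter-Fluor live-cell protease fluorescence.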
# [10] = target: Acetylcholinesterase (Homo sapiens) (UniProt P22303); test: Acetylcholinesterase (AChE) small molecule antagonists: colormetric cell-based qHTS assay (AID 1347395; calls by dose curve; further: nearly all actives have a fitted effect of over 30% in size)
# Acetylcholinesterase (Homo sapiens), sequence (P22303 whole entry, looked up): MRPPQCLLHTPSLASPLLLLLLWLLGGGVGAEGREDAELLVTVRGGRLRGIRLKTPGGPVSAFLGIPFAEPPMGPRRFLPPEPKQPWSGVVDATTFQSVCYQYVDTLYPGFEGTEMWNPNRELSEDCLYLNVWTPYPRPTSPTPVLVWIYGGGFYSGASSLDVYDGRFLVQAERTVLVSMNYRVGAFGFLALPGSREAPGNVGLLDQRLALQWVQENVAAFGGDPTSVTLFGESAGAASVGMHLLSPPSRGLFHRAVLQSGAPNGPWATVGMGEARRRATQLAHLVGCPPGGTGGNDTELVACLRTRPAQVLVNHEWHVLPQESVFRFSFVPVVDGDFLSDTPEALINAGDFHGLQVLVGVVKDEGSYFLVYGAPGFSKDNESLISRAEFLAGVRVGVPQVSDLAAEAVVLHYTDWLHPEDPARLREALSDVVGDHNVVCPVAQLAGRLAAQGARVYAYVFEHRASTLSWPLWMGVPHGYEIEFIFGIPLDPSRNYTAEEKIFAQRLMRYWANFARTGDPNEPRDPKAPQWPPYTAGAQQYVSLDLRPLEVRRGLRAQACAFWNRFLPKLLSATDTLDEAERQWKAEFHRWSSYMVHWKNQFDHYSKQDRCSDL
# Summary of the method: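 SH-SY5Y cells, plated overnight at 37 C, were exposed to compounds for 30 min at 37 C and 5% CO2. Acetylthiocholine plus DTNB was then added, and thiocholine from endogenous AChE was quantified colorimetrically after 90 min at 37 C.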
# [11] = target: Acetylcholinesterase (Homo sapiens) (UniProt P22303); test: Acetylcholinesterase (AChE) small molecule antagonists: enzyme-based qHTS assay (AID 1347397; calls by dose curve; further: nearly all actives have a fitted effect of over 55% in size); details: Potency: AChE enzyme activity inhibition; outcome: AChE enzyme activity inhibition
# Summary of the method: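 Tox21 library chemicals are tested in qHTS format against recombinant human AChE. The enzyme, dispensed at 50 mU/mL, sits with compound for 30 min at room temperature. A DTNB–acetylthiocholine cocktail follows, and colour is read after 10 min.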
# [12] = target: Acetylcholinesterase (Homo sapiens) (UniProt P22303); test: Acetylcholinesterase (AChE) small molecule antagonists: fluorescence cell-based qHTS assay (AID 1347398; calls by dose curve; further: nearly all actives have a fitted effect of over 50% in size); details: Potency: AChE activity; outcome: AChE activity
# Summary of the method: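 Cellular AChE inhibition: SH-SY5Y cells treated with test chemical for 30 min at 37 C, then acetylthiocholine hydrolysis followed over 40 min at room temperature via thiocholine-reactive Thiolite Green fluorescence (490/520 nm).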
# [13] = target: Acetylcholinesterase (Homo sapiens) (UniProt P22303); test: Acetylcholinesterase (AChE) small molecule antagonists: enzyme-based qHTS assay with human liver microsomes (AID 1347399; calls by dose curve; further: nearly all actives have a fitted effect of over 60% in size); details: Potency: qHTS inhibition; outcome: qHTS inhibition
# Summary of the method: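 Recombinant human AChE (50 mU/mL in the enzyme mix) and human liver microsomes (0.25 mg/mL final) were preincubated with compound and NADPH (0.25 mg/mL final) for 30 min at 37 C. Acetylthiocholine/DTNB was then added; thiocholine was read colorimetrically after 10 min at room temperature.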
# [14] = target: Androgen receptor (Homo sapiens) (UniProt P10275); test: qHTS assay to identify small molecule agonists of the androgen receptor (AR) signaling pathway using the MDA cell line (AID 743040; further: nearly all actives have a fitted effect of over 20% in size; further: potency means the concentration at half of the fitted maximal effect)
# Androgen receptor (Homo sapiens), sequence (P10275 whole entry, looked up): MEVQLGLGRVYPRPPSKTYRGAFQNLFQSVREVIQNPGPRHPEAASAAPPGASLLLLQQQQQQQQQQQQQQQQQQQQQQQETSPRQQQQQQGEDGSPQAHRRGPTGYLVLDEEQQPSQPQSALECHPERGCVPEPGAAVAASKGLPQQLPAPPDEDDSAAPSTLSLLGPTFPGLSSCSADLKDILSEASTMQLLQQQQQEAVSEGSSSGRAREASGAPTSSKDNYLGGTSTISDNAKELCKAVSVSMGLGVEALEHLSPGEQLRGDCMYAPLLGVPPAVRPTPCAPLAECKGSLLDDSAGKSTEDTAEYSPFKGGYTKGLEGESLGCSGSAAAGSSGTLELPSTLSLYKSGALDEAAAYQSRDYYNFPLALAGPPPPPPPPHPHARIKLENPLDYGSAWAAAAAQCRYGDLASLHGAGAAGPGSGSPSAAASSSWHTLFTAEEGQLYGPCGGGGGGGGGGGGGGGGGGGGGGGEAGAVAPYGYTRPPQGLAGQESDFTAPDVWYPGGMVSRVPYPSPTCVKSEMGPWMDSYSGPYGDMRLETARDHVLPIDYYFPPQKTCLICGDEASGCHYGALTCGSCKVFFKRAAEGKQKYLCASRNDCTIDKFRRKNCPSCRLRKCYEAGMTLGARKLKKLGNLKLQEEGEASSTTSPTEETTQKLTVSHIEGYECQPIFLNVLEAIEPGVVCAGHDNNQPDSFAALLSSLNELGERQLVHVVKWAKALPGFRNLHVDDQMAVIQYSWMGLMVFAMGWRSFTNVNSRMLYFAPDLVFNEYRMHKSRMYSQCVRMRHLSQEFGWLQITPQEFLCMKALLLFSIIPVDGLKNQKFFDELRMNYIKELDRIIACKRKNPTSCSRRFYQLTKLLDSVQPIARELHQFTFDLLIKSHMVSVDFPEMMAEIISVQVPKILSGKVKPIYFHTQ
# Summary of the method: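 Agonist activity is measured as luciferase luminescence in human MDA-kb2 cells whose MMTV reporter responds to both AR and GR. Compounds in DMSO incubate 16 h at 37C, 0% CO2, and ONE-Glo is read after 30 min.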
# [15] = target: Androgen receptor (Homo sapiens) (UniProt P10275); test: qHTS assay to identify small molecule antagonists of the androgen receptor (AR) signaling pathway using the MDA cell line (AID 743042; further: nearly all actives have a fitted effect of over 55% in size; further: potency means the concentration at half of the fitted maximal effect)
# Summary of the method: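 MDA-kb2 cells (human breast carcinoma, stably carrying an MMTV-luciferase reporter responsive to AR and GR) were plated at 3,000 cells/well and preincubated 5 hr at 37C, then given compound plus R1881 agonist for 16 h. ONE-Glo luminescence was read.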
# [16] = target: Peroxisome proliferator-activated receptor gamma (Homo sapiens) (UniProt P37231); test: qHTS assay to identify small molecule agonists of the peroxisome proliferator-activated receptor gamma (PPARg) signaling pathway (AID 743094; active means well fitted activation curve with a large enough effect in the signal ratio in the repeat runs, not every such curve was filed as active; the % refers to the signal ratio)
# Peroxisome proliferator-activated receptor gamma (Homo sapiens), sequence (P37231 whole entry, looked up): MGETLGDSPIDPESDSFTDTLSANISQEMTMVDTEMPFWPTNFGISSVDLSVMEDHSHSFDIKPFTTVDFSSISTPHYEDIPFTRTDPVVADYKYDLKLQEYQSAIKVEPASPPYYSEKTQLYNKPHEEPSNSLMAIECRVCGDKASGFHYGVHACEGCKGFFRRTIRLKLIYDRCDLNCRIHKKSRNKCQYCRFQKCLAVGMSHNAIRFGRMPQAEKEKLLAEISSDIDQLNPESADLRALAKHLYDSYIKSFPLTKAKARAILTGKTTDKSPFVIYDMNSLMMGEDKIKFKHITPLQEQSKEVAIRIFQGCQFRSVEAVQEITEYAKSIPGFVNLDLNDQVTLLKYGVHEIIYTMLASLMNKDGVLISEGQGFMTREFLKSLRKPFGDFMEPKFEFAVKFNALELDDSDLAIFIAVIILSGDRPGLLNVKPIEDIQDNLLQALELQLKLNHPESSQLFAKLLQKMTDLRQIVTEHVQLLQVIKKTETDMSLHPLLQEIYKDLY
# Summary of the method: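 Agonist activity was taken from a beta-lactamase reporter (FRET substrate, 1 h at room temperature) in HEK293H cells carrying a PPARg UAS-bla construct. Compounds in DMSO were incubated 17 h at 37C after a 5 h cell pre-incubation.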
# [17] = target: Androgen receptor (Homo sapiens) (UniProt P10275); test: qHTS assay to identify small molecule antagonists of the androgen receptor (AR) signaling pathway (AID 743035; active means well fitted inhibition curve with a large enough effect in the signal ratio in the repeat runs, not every such curve was filed as active; the % refers to the signal ratio)
# Summary of the method: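 Antagonist mode: AR-bla HEK293 cells co-treated with test compounds and agonist R1881 for 16 h at 37C, 5% CO2. Beta-lactamase activity read as FRET fluorescence after 2 h room-temperature substrate loading.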
# [18] = target: Androgen receptor (Homo sapiens) (UniProt P10275); test: qHTS assay to identify small molecule agonists of the androgen receptor (AR) signaling pathway (AID 743036; active means well fitted activation curve with a large enough effect in the signal ratio in the repeat runs, with a control signal flat, not every such curve was filed as active; the % refers to the signal ratio)
# Summary of the method: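 HEK293 cells stably carrying a UAS-driven beta-lactamase reporter (GeneBLAzer AR-UAS-bla-GripTite) were plated at 2,000 cells/well, rested 4 h at 37C, then exposed to compounds in DMSO for 16 h. LiveBLAzer B/G FRET substrate was added for 2 h at room temperature; fluorescence read.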
smiles,measurement,setting,value
Ic1ccccc1CNC1C2CCN(CC2)C1C(c1ccccc1)c1ccccc1 (stereo not given),Potency,[1],inactive
same,Potency,[2],19.6 µM (active)
same,Potency,[3],inactive
O=C(O)/C=C\C(=O)O,Potency,[4],inactive
same,Potency,[5],inactive
same,Potency,[6],inactive
same,Potency,[7],inactive
same,"activity change, positive = activation",[8]; at 42.5 µM (top of the series),6.09% (inactive)
same,"activity change, positive = activation",[8]; at 92.4 µM (top of the series),3.24% (inactive) and 1.53% (inactive)
same,Potency,[9],inactive
same,Potency,[10],inactive
same,Potency,[11],inactive
same,Potency,[12],inactive
same,Potency,[13],inactive
COC[C@H]1OC(=O)c2coc3c2[C@@]1(C)C1=C(C3=O)C2CCC(=O)[C@@]2(C)C[C@H]1OC(C)=O (stereo not given in full),Potency,[1],inactive
same,Potency,[2],inactive
same,Potency,[3],inactive
CCS(=O)(=O)Nc1cccc(C(=C2CCCCC2)c2cnc[nH]2)c1,Potency,[1],inactive
same,Potency,[2],inactive
same,Potency,[3],inactive
CC[N+](C)(CC)CCOC(=O)C(O)(c1ccccc1)c1ccccc1,Potency,[4],inactive
same,Potency,[6],inactive
COC(COC(N)=O)C1=C(N2CC2)C(=O)C(C)=C(N2CC2)C1=O (stereo not given),Potency,[4],0.298 µM (active)
same,Potency,[14],inactive
same,Potency,[15],1.33 µM (active)
C#CC(C)(O)CC (stereo not given),Potency,[4],inactive
same,Potency,[6],inactive
same,Potency,[16],inactive
C[C@@H](CO)NC(=O)[C@@H]1C=C2c3cccc4[nH]cc(c34)C[C@H]2N(C)C1,Potency,[4],inactive
same,Potency,[5],inactive
same,Potency,[6],inactive
same,Potency,[17],inactive
same,Potency,[14],26.6 µM (active)
same,Potency,[15],inactive
same,Potency,[16],inactive
CC(=O)O[C@H]1CC[C@H]2[C@@H]3CCC4=CC(=O)CCC4=C3C=C[C@]12C,Potency,[4],inactive
same,Potency,[5],23.7 µM (active)
same,Potency,[14],0.0017 µM (active)
same,Potency,[15],inactive
c1cc2c(c(NC3=NCCN3)c1)CCCC2,Potency,[4],inactive
same,Potency,[17],inactive
same,Potency,[14],inactive
same,Potency,[15],inactive
O=[N+]([O-])c1cc(I)c(O)c(I)c1,Potency,[4],5.31 µM (active)
same,Potency,[14],inactive
same,Potency,[15],inactive
CN(C)CCCCCCN(C)C,Potency,[5],inactive
same,Potency,[9],inactive
O=S(=O)(O)c1cc(O)ccc1O,Potency,[6],inactive
same,Potency,[9],inactive
CCOc1ccc2c3c1O[C@H]1[C@@H](O)C=C[C@H]4[C@@H](C2)N(C)CC[C@@]341,Potency,[4],inactive
same,Potency,[16],inactive
CCC1(CC)C(=O)NC(=O)N(C)C1=O,Potency,[4],inactive
same,Potency,[5],inactive
same,Potency,[6],inactive
same,Potency,[16],inactive
CN=C1CN(O)C(c2ccccc2)=c2cc(Cl)ccc2=N1,Potency,[4],inactive
same,Potency,[5],inactive
same,Potency,[6],inactive
same,Potency,[16],inactive
Clc1ccc2c(c1)C(c1ccccc1)=NCc1nncn1-2,Potency,[4],inactive
same,Potency,[5],inactive
same,Potency,[18],inactive
same,Potency,[14],inactive
same,Potency,[15],inactive
same,Potency,[16],inactive
CC(C)(O)[C@@H]1[C@H]2OC(=O)[C@@H]1[C@]1(O)C[C@H]3O[C@]34C(=O)O[C@H]2[C@]14C,Potency,[4],inactive
same,Potency,[5],inactive
same,Potency,[6],inactive
CC1(C)S[C@@H]2[C@H](N)C(=O)N2[C@H]1C(=O)O,Potency,[4],inactive
same,Potency,[6],inactive
same,Potency,[17],inactive
same,Potency,[18],inactive
same,Potency,[14],inactive
same,Potency,[15],inactive
CCC1(C)CC(=O)NC(=O)C1,Potency,[4],inactive
same,Potency,[5],inactive
same,Potency,[16],inactive
CCC(N)Cc1c[nH]c2ccccc12 (stereo not given),Potency,[4],inactive
same,Potency,[5],inactive and 68.8 µM (active)
same,Potency,[6],inactive
same,Potency,[16],inactive
CCC1(c2cnc[nH]2)Cc2ccccc2C1,Potency,[5],21.1 µM (active) and 26.6 µM (active)
same,Potency,[6],26.6 µM (active)
same,Potency,[16],inactive
same,Potency,[9],inactive
same,Potency,[10],inactive
same,Potency,[11],inactive
same,Potency,[12],inactive
same,Potency,[13],inactive
CCC(=O)O[C@@](Cc1ccccc1)(c1ccccc1)[C@@H](C)CN(C)C,Potency,[4],inactive
same,Potency,[5],inactive
same,Potency,[6],inactive
[2H]C([2H])([2H])[C@H](N)Cc1ccccc1,Potency,[4],inactive
same,Potency,[6],inactive
same,Potency,[17],inactive
same,Potency,[14],inactive
same,Potency,[15],inactive
same,Potency,[16],inactive
C[C@]12CC[C@H](OS(=O)(=O)O)CC1=CC[C@@H]1[C@@H]2CC[C@]2(C)C(=O)CC[C@@H]12,Potency,[4],inactive
same,Potency,[6],inactive
same,Potency,[17],inactive
same,Potency,[14],21.1 µM (active)
same,Potency,[15],inactive
same,Potency,[16],inactive
CC(=O)Oc1ccc2c3c1O[C@H]1[C@@H](OC(C)=O)C=C[C@H]4[C@@H](C2)N(C)CC[C@@]341,Potency,[4],inactive
same,Potency,[5],inactive and 68.3 µM (active)
same,Potency,[6],inactive
same,Potency,[16],inactive
CC(Cc1ccccc1)NC=O (stereo not given),Potency,[4],inactive
same,Potency,[16],inactive
CNC(=O)OCC[N+](C)(C)C,Potency,[4],inactive
same,Potency,[5],inactive
same,Potency,[6],inactive
O=C1CCCCC1CN1CCCCC1 (stereo not given),Potency,[4],inactive
same,Potency,[5],23.7 µM (active)
same,Potency,[17],inactive
same,Potency,[18],inactive
same,Potency,[14],inactive
same,Potency,[15],inactive
C[C@@H]([C@H](O)c1ccccc1)N(C)C,Potency,[4],inactive
same,Potency,[5],inactive
NCC(O)c1cccc(O)c1 (stereo not given),Potency,[4],inactive
same,Potency,[17],inactive
same,Potency,[18],inactive
same,Potency,[14],inactive
same,Potency,[15],inactive
same,Potency,[16],inactive
CC(N)Cc1ccc(O)cc1 (stereo not given),Potency,[4],inactive
same,Potency,[5],inactive
C[C@]12C=CC(=O)C=C1CC[C@@H]1[C@@H]2CC[C@]2(C)OC(=O)CC[C@@H]12,Potency,[4],inactive
same,Potency,[5],inactive
same,Potency,[6],inactive
same,Potency,[16],inactive
CN[C@H]1C[C@@H](N)[C@H](O)[C@@H](O[C@@H]2O[C@H](CO)[C@H](O)[C@@H]3OC4(O[C@H]23)O[C@H](C(N)CO)[C@H](O)[C@H](O)[C@H]4O)[C@@H]1O (stereo not given in full),Potency,[4],inactive
same,Potency,[5],inactive
same,Potency,[6],inactive
same,Potency,[16],inactive
CC(=O)OCC(=O)[C@H]1CC[C@H]2[C@@H]3CC[C@H]4C[C@H](O)CC[C@]4(C)[C@H]3C(=O)C[C@]12C,Potency,[4],inactive
same,Potency,[5],inactive
